Source: PubChem BioAssay (NCI)
Compounds without any hit were thinned out: in the full panel of roughly 83,000, 20% have a hit.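 The endpoint reported here, percent growth, reads 100 for growth as untreated, 0 for no net growth and -100 for all cells dead.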 Values without a mark were called inactive. Active and inactive are the calls of the source.

system: KM12 colon; test: NCI-60 one-dose screen, 48 h (100 = growth as untreated, 0 = no growth, -100 = all killed); conditions: 10 µM unless noted
Description: Growth inhibition of the KM12 human tumor cell line is measured as a screen for anti-cancer activity. Cells are grown in 96 well plates and exposed to the test compound for 48 hours. Compounds are tested at a single concentration, which is 10^-5 M for most compounds. The reported endpoint is percent growth (GI% or GIPRCNT), where numbers from 0 - 100% represent growth inhibition, and numbers from -100% - 0 represent cell death. For example, a value of 40 represents 60% growth inhibition. A value of 0 means no net growth occurred over the course of the experiment. A value of -40 indicates 40% of cells at the beginning of the experiment died by the end of the experiment. A value of -100 means all cells are dead at the end of the experiment.
NCI-60 Human Tumor Cell Lines Screen was performed using the standard one-dose NCI protocol, which is described in more detail at https://dtp.cancer.gov/discovery_development/nci-60/default.htm.
Compounds with GIPRCNT values below 10 were considered active. Activity score was based on GIPRCNT using the following formula: […]
Score is 0 for GIPRCNT values of 100 or above, 50 for GIPRCNT values of 0, and 100 for GIPRCNT values of -100.

**Q.** With CN1CCN(c2ccc(-c3cnc4c(-c5csc6ccccc56)cnn4c3)cc2)CC1 as the molecule, how does the growth read?
**A.** -3.74% (active)

**Q.** Which growth does the source give for Fc1cc(-c2nnc3n2NC(=Nc2ccc(Cl)cc2)CS3)c(Cl)cc1Cl here?
**A.** 60.5%

**Q.** Which growth does the source give for O=C1NC(=O)C(Cn2cnc3ccccc32)N1 (stereo not given) here?
**A.** 102%

**Q.** With CCN1C(=O)N(CC)C2Nn3c(s/c(=C\c4ccc([N+](=O)[O-])cc4)c3=O)=NC21 (stereo not given) as the molecule, how does the growth read?
**A.** 97.8%

**Q.** c1ccc(OCc2nnc(-c3ccc(Oc4ccccc4)cc3)o2)cc1 was tested. Which growth did it give?
**A.** 93.7%

**Q.** Which growth does the source give for O=C(CSc1nc2ccccc2[nH]1)Nc1cccc(Cl)c1 here?
**A.** 99.5%

**Q.** How did the growth turn out when CCn1cnc2c1c(=O)[nH]c(=O)n2CC1CCC(CNS(=O)(=O)c2ccc(OC3CCOCC3)c(F)c2)CC1 (stereo not given) was run?
**A.** 59.9%

**Q.** For O=C1CCC/C=C\C[C@H]2C=CC(=O)/C2=C/C[C@H](CCc2cccc(C(F)(F)F)c2)O1, which growth is on record?
**A.** -63.5% (active)

**Q.** For COc1ccc(-c2nc3sc(-c4ccc(Cl)cc4)cn3n2)cc1, which growth is on record?
**A.** 54.7%

**Q.** For COc1ccc(OC)c(/C=C/C(=O)N/N=C/c2ccc(Cl)cc2)c1, which growth is on record?
**A.** 18%

**Q.** With CN(C)CCNc1nc2ccccc2c2c(=O)c3cc(F)ccc3sc12 as the molecule, how does the growth read?
**A.** 8.53% (active)

**Q.** For CSc1ncccc1C(=O)OCC(=O)Nc1oc(C)c2c(C)n[nH]c(=O)c12, which growth is on record?
**A.** 103%

**Q.** Which growth does the source give for CS(=O)(=O)Nc1cc(-c2ccc3ncnc(Nc4cccc(Cl)c4F)c3c2)cnc1Cl here?
**A.** 69.3%

**Q.** How did the growth turn out when Cc1ccc(C(=O)NCCNc2nccc(-c3c(-c4cccc(F)c4)nc4sccn34)n2)cc1 was run?
**A.** 77.5%

**Q.** CC(=O)Oc1ccccc1C(=O)N=C1[Se]CCCN1C(=O)c1ccccc1OC(C)=O was tested. Which growth did it give?
**A.** 30.5%

**Q.** How did the growth turn out when CN(C)CCN1CCN(c2ncccc2C2Nc3ccccc3-n3cccc32)CC1 (stereo not given) was run?
**A.** 105%

**Q.** For NS(=O)(=O)c1ccc(N=Nc2ccc(-c3nn4cc(-c5ccccc5)nc4s3)cc2)cc1, which growth is on record?
**A.** 95.7%

**Q.** With COc1ccc2c(c1OC)C(=O)O[C@H]2[C@H]1c2c(cc3c(c2OC)OCO3)CCN1C as the molecule, how does the growth read?
**A.** 95.2%

**Q.** Nc1nc(Cl)cc(=O)n1Cc1ccccc1 was tested. Which growth did it give?
**A.** 101%

**Q.** O=C(Nc1ccc(-c2nc(-c3cccc(OCCN4CCOCC4)c3)c(-c3ccnc(Br)c3)[nH]2)cc1)c1ccccc1 was tested. Which growth did it give?
**A.** 0.737% (active)

**Q.** COc1c(B(O)O)cc(F)cc1-c1nc2ccc3[nH]ncc3c2c2c1CCCC2 was tested. Which growth did it give?
**A.** -3.54% (active)

**Q.** For O=C(Cc1ccc2c(c1)OCCO2)Nc1nc2ccc(F)cc2s1, which growth is on record?
**A.** 108%

**Q.** Which growth does the source give for Cc1ccc(/C=N\NC(=O)c2[nH]c3ccc(F)cc3c2-c2ccccc2)cc1 here?
**A.** -0.0461% (active)

**Q.** S=c1nc(-c2ccccc2)oc(=NC2CCCCC2)n1C1CCCCC1 was tested. Which growth did it give?
**A.** 10.7%

**Q.** With Cc1ccc(C(CC(=O)O)c2c(C)[nH][nH]c2=O)cc1 (stereo not given) as the molecule, how does the growth read?
**A.** 101%

**Q.** How did the growth turn out when CCc1cccc2c3c(sc12)C(c1ccc(Cl)cc1)C(C#N)=C(N)O3 (stereo not given) was run?
**A.** 18.5%

**Q.** For O=c1ccc(N=Nc2ccc([N+](=O)[O-])cc2)ccc1O, which growth is on record?
**A.** 16.7%

**Q.** For CCc1cccc2c1S/C(=C/c1ccc(Cl)cc1)C2=O, which growth is on record?
**A.** 98.2%

**Q.** With c1cc(-c2nnc(SSc3ncnc4nc[nH]c34)o2)ccn1 as the molecule, how does the growth read?
**A.** 45.8%

**Q.** Which growth does the source give for CC(C)n1cnc2c(Nc3cccc(Cl)c3)nc(N[C@H]3CCCC[C@@H]3N)nc21 here?
**A.** 13.5%

**Q.** How did the growth turn out when Cc1cc(=O)[nH]c(=O)n1Cc1cn(-c2c3ccccc3nc3ccccc23)nn1 was run?
**A.** 98.6%

**Q.** How did the growth turn out when COc1cc(C(=O)c2cc(C)c3[nH]c4ccc(C)cc4c3c2C)cc(OC)c1OC was run?
**A.** 3.84% (active)

**Q.** With COc1cc(CCC[P+](c2ccccc2)(c2ccccc2)c2ccccc2)c(OC)c(OC)c1OC as the molecule, how does the growth read?
**A.** 75.9%

**Q.** How did the growth turn out when COc1ccccc1/C=C1\Oc2cc(OCCN3CCC(Cc4ccccc4)CC3)ccc2C1=O was run?
**A.** 91.7%

**Q.** Which growth does the source give for COc1ccc(C2CC(c3ccc(Nc4ccnc5cc(Cl)ccc45)cc3)=NN2C=O)cc1 (stereo not given) here?
**A.** 66.2%

**Q.** Which growth does the source give for COc1ccc2nc(NCCCNCCO)c3sc4ccc(F)cc4c(=O)c3c2c1 here?
**A.** -58.7% (active)

**Q.** Which growth does the source give for COc1cc2cc(Oc3ccc(NC(=O)Nc4cc(C(F)(F)F)cc(C(F)(F)F)c4)cc3)c(C)nc2cc1OCCN1CCOCC1 here?
**A.** 13.3%

**Q.** For CN1C(=O)CNC(=O)[C@H](NC(=O)c2nc3ccccc3cc2O)CSSC[C@H]1C(=O)NCCc1nc2ccccc2cc1O, which growth is on record?
**A.** 30%

**Q.** For COc1ccc(CN2c3ccccc3CCc3ccccc32)cc1F, which growth is on record?
**A.** 16.5%

**Q.** How did the growth turn out when Cc1cccc2c3c(sc12)C(c1ccc(Cl)cc1)C(C#N)=C(/N=C/c1ccc(Cl)cc1)O3 (stereo not given) was run?
**A.** 9.86% (active)
